Sampled rows, rich in hits. Any-hit rate of the full collection: about 3.3%.
Smad3 FoxH1 inh – Smad3/FoxH1 peptide binding inhibitors, primary screen, biochemical, TR-FRET; 0.29% of 88,000 active; Mothers against decapentaplegic homolog 3 (Homo sapiens), P84022; inhibition, % at 25 µM; AID 630, 2007; TR-FRET Smad3/Dy647-FoxH1 peptide binding, europium anti-His;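 active means compounds that reduce the energy-transfer binding signal between the protein and its labelled peptide by more than half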;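 further: 0% = Smad3 plus labelled peptide maximal FRET and 100% = peptide-only background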
Target sequence (P84022 whole entry, looked up): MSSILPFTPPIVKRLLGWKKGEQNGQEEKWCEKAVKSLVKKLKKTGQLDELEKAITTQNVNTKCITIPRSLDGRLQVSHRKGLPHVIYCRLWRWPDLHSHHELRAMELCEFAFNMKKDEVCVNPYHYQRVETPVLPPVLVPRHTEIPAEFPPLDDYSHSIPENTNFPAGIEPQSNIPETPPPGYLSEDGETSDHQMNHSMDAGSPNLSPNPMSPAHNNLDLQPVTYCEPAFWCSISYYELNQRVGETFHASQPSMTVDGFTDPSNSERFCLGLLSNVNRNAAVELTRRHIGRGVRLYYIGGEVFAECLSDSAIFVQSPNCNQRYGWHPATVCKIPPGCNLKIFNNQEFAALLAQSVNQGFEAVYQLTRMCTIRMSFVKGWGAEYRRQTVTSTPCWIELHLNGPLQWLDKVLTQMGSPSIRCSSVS
ERa SRC1 pot – enhancers of ERα–SRC-1 coactivator binding, primary screen, biochemical, TR-FRET, ERα LBD, low estradiol; Estrogen receptor (Homo sapiens), P03372; TR-FRET ERalpha-LBD/SRC-Cy5 coactivator binding, 2 h; 100 = basal binding, no effect; coactivator binding (% of control), % at 25.6 µM; 1.3% of 86,000 active; in the data active means activity above about 200%;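 further: binding measured in presence of low estradiol as agonist stimulus; 0% = peptide alone without receptor and 100% = receptor with peptide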
FAK inh – FAK kinase inhibitors, primary screen, biochemical | biochemical FAK kinase activity assay | AID 727, 2007 | Focal adhesion kinase 1 (Homo sapiens), Q05397 | 0.84% of 97,000 active | inhibition, %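 (tested at 7 µM)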; in the data active means inhibition above about 19%;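 further: 0% = DMSO and 100% = reference compound high control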
ERa SRC1 inh – ERα–SRC-1 coactivator interaction inhibitors, primary screen, biochemical, TR-FRET, ERα LBD, estradiol-bound; Estrogen receptor (Homo sapiens), P03372; TR-FRET ER-alpha LBD / SRC-1 peptide; inhibition, % at 25.6 µM; 1.7% of 86,000 active; in the data active means inhibition above about 50%;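 further: 0% = receptor plus peptide control and 100% = peptide only without receptor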
ERb SRC1 inh – inhibitors of ERβ-SRC1 coactivator interaction, primary screen, biochemical, TR-FRET, ERβ LBD, SRC-1 peptide. AID 633, 2007. inhibition, % at 25.6 µM. Estrogen receptor beta (Homo sapiens), Q92731. 1.3% of 86,000 active. TR-FRET ER-beta LBD / SRC1-Cy5 peptide binding; receptor agonist-loaded with 1 µM estradiol;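 active means compounds whose percent inhibition of the receptor-coactivator binding signal exceeds about 50% in the single-dose screen, limit read from the data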;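 further: 0% = receptor plus peptide wells without compound and 100% = peptide-only wells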
* marks the source's active call; other numbers are inactive results; . = not tested or not shown; + = active, no number; [ ] = dose if it differs, or a comment.

SMILES	Smad3 FoxH1 inh	ERa SRC1 pot	FAK inh	ERa SRC1 inh	ERb SRC1 inh
CC(C)[C@H](NC(=O)OC(C)(C)C)c1nnc(SCC(=O)Nc2ccc(Br)cc2)o1	2	107	-1	-5	2
CC(=O)Nc1nc2c(c3c1c(=O)oc1ccccc13)CCCC2	1	145	9	1	4
CCOC(=O)C(CCC(=O)O)(CCC(C)C)c1csc(N)n1 (stereo not given)	-5	+[fluorescence artefact?]	-3	-10	-15
COc1ccc(-c2nnc(-c3cccnc3)o2)cc1	-4	97	-5	-3	-12
CCc1ccccc1NC(=O)CSc1nnc(-c2ccco2)n1N	5	120	2	4	-1
C[C@]12CC[C@@H]3c4ccc(O[C@@H]5O[C@H](C(=O)O)[C@@H](O)[C@H](O)[C@H]5O)cc4CC[C@H]3[C@@H]1C[C@@H](O)[C@@H]2O	2	429*	.	-8	10
Cc1ccc(/C=c2\sc3nc(-c4cccnc4)nn3c2=O)cc1	9	61	-2	69*[fluorescence artefact?]	48
Cc1ccc(-c2nn(C)c(=O)c3ccccc23)cc1CNC(=O)Cn1nc(-c2ccccc2)c2ccccc2c1=O	26	89	11	68*[fluorescence artefact?]	48
Nc1ccccc1S[C@@H](C[N+](=O)[O-])c1ccc2c(c1)OCO2	22	.	.	.	.
CCC(=O)Nc1ccc(-c2nn3c(C)nnc3s2)cc1C	6	101	0	1	6
CS(=O)(=O)N(CC(=O)Nc1ccc2c(c1)OCO2)Cc1ccccc1	-11	117	-1	0	31
CCNC(=O)CC1C(=O)N(c2ccc(F)cc2)C(=O)N1Cc1ccc(OC)cc1 (stereo not given)	2	138	5	55*[fluorescence artefact?]	-3
CCC1=NN2C(=N)/C(=C\c3ccc(SCc4ccco4)o3)C(=O)N=C2S1	9	36	-2	75*	75*
C[N+](C)(C)CCN[N@+]1(C)CCCc2ccccc21	103*	.	.	.	.
N=C(N)SCCN1CCCCC1	19	.	.	.	.
c1ccc(NN(Cc2cnccn2)c2ccccc2)cc1	-10	.	.	.	.
CCC(C)S(=O)(=O)c1snnc1C (stereo not given)	-1	101	-3	-1	3
CC(C)Cn1c(-c2cccs2)nc2ccccc21	7	85	1	-5	57*
CCOc1ccc2c3c(c(=O)oc2c1OCC)CCCC3	-14	112	2	84*[fluorescence artefact?]	4
Cc1ccc(OC(=O)c2cccc(C(=O)Oc3ccc(C)cc3)n2)cc1	8	109	3	3	-14
O=C1C(Cl)=C(Nc2ccc(S(=O)(=O)Nc3ccccn3)cc2)C(=O)c2ccccc21	99*	.	.	.	.
COc1ccc(OCC(=O)Nc2cc(-c3nn(C)c(=O)c4ccccc34)ccc2OC)cc1	-116	677*[fluorescence artefact?]	16	8	2
Cc1ccc(S(=O)(=O)c2nc(S(C)(=O)=O)sc2NCC2CCCO2)cc1 (stereo not given)	18	611*	-1	-24	7
COc1ccc2c(c1)c1c(C)c3cnccc3c(C)c1n2CCCN	87*	.	.	.	.
Cc1nc(-c2ccccc2)nc2[nH]c(-c3ccccc3)cc(=O)c12	5	334*[fluorescence artefact?]	1	24	44
SMILES	Smad3 FoxH1 inh	ERa SRC1 pot	FAK inh	ERa SRC1 inh	ERb SRC1 inh
O=C(CCc1ccc(S(=O)(=O)N2CCOCC2)cc1)Nc1nc(COc2ccccc2)cs1	.	.	1	.	.
c1csc(Cn2c(-c3cccs3)nc3ccccc32)c1	3	98	3	2	10
CC1(C)N=C(N)N=C(N)N1c1cccc(CSc2ccccc2)c1	-11	.	.	.	.
Cc1ccc(Oc2ccc(NC(=O)CCC(=O)OCC(=O)c3cccs3)cc2)cc1C	.	.	0	.	.
O=C(c1cn(-c2ccccc2)nc1-c1ccncc1)n1nnc2ccccc21	11	216*	0	33	26
Clc1ccc(Cn2ncc3c(N4CCOCC4)ncnc32)cc1	-10	109	-1	-4	-3
CC(=O)N(/N=C1\Sc2ccccc2C1=O)c1ccc(C)cc1C	1	72	5	24	9
Cc1nc(Nc2nc(-c3ccccc3)cc(=O)[nH]2)nc2ccccc12	21	239*	4	20	-2
O=Cc1ccc2oc3nc4n(c(=O)c3c(=O)c2c1)CCCS4	14	153	15	66*	58*
CCOc1cc(N2CCOCC2)c(OCC)cc1NC1=NCCCCC1	-2	69	-6	44	70*[fluorescence artefact?]
Cc1nnc(NC(=O)Cc2cccs2)s1	11	50	6	74*	73*[fluorescence artefact?]
COCCCNC(=O)CN1CCN(Cc2ccc(Cl)cc2)C1=O	-26	93	-5	7	18
COc1cc(-c2noc(-c3cccc(Cl)c3)n2)cc(OC)c1OC	-3	233*	1	5	16
COC(=O)c1c(NC(=O)c2nc3ccccc3s2)sc2c1CCN(C(C)=O)C2	5	129	6	-1	5
Fc1ccc(NCc2cccnc2)cc1F	11	120	1	62*	-2
Nc1ccc2nc(-c3ccccn3)[nH]c2c1	1	12	7	97*[fluorescence artefact?]	76*[fluorescence artefact?]
CCC(C)NS(=O)(=O)c1ccc(NC(C)=O)cc1 (stereo not given)	-1	99	-1	-21	-23
COc1ccc(C(=O)Nc2ccccc2-c2nnn(CC(=O)NCc3ccco3)n2)cc1	-6	210*	15	11	1
O=C(CSc1nc2c(sc3ccccc32)c(=O)n1Cc1ccco1)NCC1CCCO1 (stereo not given)	-59	279*[fluorescence artefact?]	2	12	39
CCCCCCNC(=O)c1cc(-c2ccco2)nc2ccccc12	6	70	20*	85*[fluorescence artefact?]	75*
Cc1nnc(Oc2ccccc2)c2ccccc12	11	140	-7	6	-4
OCCN(CO)CO	-7	.	.	.	.
O=C(CSc1nnc(-c2ccco2)c(-c2ccco2)n1)Nc1ccccc1	-8	22	16	84*[fluorescence artefact?]	86*[fluorescence artefact?]
